Experimental data from PubChem BioAssay (NCATS).
Records with an inconclusive call do not appear. Active and inactive are the calls of the source. Calls follow the shape of the dose curve; as a rule, active = well fitted inhibition curve with a large enough effect; inconclusive = small, poorly fitted or top-dose-only effect; inactive = no such curve, though single readings can be large or run the other way.

Target: RecQ-like DNA helicase BLM (Homo sapiens) (UniProt P54132)
Test: qHTS Validation Assay for Inhibitors of Bloom's syndrome helicase (BLM) (AID 2364)
Settings: BLM helicase DNA unwinding, fluorescence, in vitro; series mostly up to 57.1 µM; activity change, negative = inhibition: at the top concentration
From the text: Survival of cells and the faithful propagation of the genome depend on elaborate mechanisms of detecting and repairing DNA damage. Treatment of advanced cancer relies on radiation therapy or chemotherapy, which kill cancer cells by causing extensive DNA damage. It is often found, that cancer cells develop resistance to therapy through enhanced activity of DNA repair functions; this has led to an increased interest in developing drugs that interfere with DNA repair, which could sensitize cancer cells to conventional therapy.
This validation qHTS assay pertains to human BLM, which is important in resolving abnormal DNA structures formed during replication or homologous recombination. Shutting down the expression of BLM leads to chromosomal instability and higher radiation sensitivity in cultured cells.
The validation assay was a fluorescence quenching based kinetic qHTS for BLM Helicase DNA unwinding. The activity was measured as ATP-dependent separation of a 20-bp DNA duplex extended by 30-nt single-stranded tails (forked duplex). The forked DNA substrate was tagged with rhodamine fluorophore (carboxytetramethyl rhodamine, TAMRA) and BHQ-2 (Black Hole Quencher 2) dark quencher. Strand separation results in an increase in the fluorescence of TAMRA (excitation 525 nm, emission 598 nm). This substrate construct operates in a red-shifted region where very few compound library members have been noted to fluoresce (PubChem AIDs 593 and 594). An additional feature of the assay is the inclusion of 2.5 ug/ml poly (dIdC), to reduce interference by compounds such as DNA intercalators, a major source of false inhibitors.
Ian Hickson, University of Oxford
Opher Gileadi, Structural Genomics Consortium, University of Oxford
Screening Center PI: Austin, C.P.
Screening Center: NIH Chemical Genomics Center [NCGC]
Three uL of reaction buffer (25 mM Tris-HCl (pH 8.0), 5 mM NaCl, 2 mM MgCl2, 1mM DTT, 0.01% Tween- 20, and 2.5 ug/ml poly(dI-dC), including enzyme (50 nM BLM), were dispensed into a 1536-well Greiner black assay plate via solenoid-valve based nanoliter dispensers. Compounds (23 nl each in columns 5-48) and control (23 nl each in column 2 as dose-response) were transferred via a Kalypsys pintool equipped with a 1536-pin array. The plates were incubated for 15 min at room temperature, and then 1 ul of substrates (200 nM DNA and 2 mM ATP, final concentrations) was added to start the reaction. The plate was transferred into a ViewLux high-throughput CCD imager where the reaction progress was measured in a discontinuous kinetic mode (two reads spaced 2 hours apart, with intermediate room temperature incubation of the covered assay plate) by using standard red-fluorescence optics (excitation filter 525 nm, emission filter 598 nm). Enzyme-free and vehicle (DMSO) controls were included for signal normalization.
Potency is read from the fitted curve at half-maximal effect.

RecQ-like DNA helicase BLM (Homo sapiens), sequence (P54132 whole entry, looked up): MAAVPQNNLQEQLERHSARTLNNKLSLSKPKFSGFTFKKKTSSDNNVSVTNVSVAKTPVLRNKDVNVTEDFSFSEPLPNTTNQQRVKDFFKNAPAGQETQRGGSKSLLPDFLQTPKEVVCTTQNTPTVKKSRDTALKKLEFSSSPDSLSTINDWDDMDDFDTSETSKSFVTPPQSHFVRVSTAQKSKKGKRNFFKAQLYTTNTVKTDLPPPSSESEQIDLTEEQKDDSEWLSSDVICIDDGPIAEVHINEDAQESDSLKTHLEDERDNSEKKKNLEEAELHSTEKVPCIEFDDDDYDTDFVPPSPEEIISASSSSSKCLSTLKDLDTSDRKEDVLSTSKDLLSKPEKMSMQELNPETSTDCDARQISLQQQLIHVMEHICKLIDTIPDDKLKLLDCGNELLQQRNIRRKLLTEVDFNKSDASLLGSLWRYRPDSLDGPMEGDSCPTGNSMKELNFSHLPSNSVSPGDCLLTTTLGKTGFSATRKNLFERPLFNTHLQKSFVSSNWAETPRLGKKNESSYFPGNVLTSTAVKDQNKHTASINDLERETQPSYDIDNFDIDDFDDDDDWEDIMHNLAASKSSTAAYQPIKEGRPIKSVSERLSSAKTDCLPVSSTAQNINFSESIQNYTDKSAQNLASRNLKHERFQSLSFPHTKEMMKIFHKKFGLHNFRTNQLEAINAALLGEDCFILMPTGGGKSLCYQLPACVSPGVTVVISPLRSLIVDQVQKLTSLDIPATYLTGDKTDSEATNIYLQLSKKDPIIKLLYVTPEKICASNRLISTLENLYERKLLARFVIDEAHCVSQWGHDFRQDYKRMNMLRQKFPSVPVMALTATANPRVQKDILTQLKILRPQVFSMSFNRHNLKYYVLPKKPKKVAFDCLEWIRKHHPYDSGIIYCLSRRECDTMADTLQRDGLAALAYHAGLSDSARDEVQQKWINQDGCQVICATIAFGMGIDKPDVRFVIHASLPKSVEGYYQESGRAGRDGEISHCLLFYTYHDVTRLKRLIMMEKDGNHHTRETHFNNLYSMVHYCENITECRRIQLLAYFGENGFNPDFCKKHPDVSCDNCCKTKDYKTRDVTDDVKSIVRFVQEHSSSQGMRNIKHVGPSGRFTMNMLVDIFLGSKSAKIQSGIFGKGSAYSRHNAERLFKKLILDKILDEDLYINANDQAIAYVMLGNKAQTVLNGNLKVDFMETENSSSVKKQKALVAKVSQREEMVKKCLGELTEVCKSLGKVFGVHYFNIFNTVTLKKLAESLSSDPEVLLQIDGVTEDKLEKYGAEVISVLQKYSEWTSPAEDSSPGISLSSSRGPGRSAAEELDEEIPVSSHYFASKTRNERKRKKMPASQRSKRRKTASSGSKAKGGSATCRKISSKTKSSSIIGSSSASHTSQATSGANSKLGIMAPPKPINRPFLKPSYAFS

Structure (SMILES)	Potency	activity change, negative = inhibition
CC(C)(C)NCC(O)c1ccc(O)c(CO)c1 (stereo unspecified)	inactive	
CCn1cc(C(=O)O)c(=O)c2cc(F)c(N3CCNC(C)C3)c(F)c21 (stereo unspecified)		-8.65% (inactive)
CC(C[N+](C)(C)C)OC(N)=O (stereo unspecified)		-6.73% (inactive)
CCN(CC)CCCC(C)Nc1ccnc2cc(Cl)ccc12 (stereo unspecified)		12.3% (inactive)
Cc1cnc(NC(=O)C2=C(O)c3ccccc3S(=O)(=O)N2C)s1		-9.59% (inactive)
CC(C)NCC(O)COc1ccc(COCCOC(C)C)cc1 (stereo unspecified)		-3.54% (inactive)
CC(C)C[C@H](NC(=O)[C@@H](O)[C@H](N)Cc1ccccc1)C(=O)O		-11.2% (inactive)
CN1CCN(CCCN2c3ccccc3Sc3ccc(C(F)(F)F)cc32)CC1		-7.06% (inactive)
N=c1nc(N2CCCCC2)cc(N)n1O		-10.1% (inactive)
O=c1n(CCCN2CCN(c3cccc(Cl)c3)CC2)nc2ccccn12		-6.65% (inactive)
NC(=O)c1cnccn1		-7.91% (inactive)
Cc1cn[nH]c1		-10.7% (inactive)
C1COC(NC(C2CC2)C2CC2)=N1		-10.6% (inactive)
Nc1ccc(S(=O)(=O)Nc2ccnn2-c2ccccc2)cc1		-12% (inactive)
CC(C)(Sc1ccc(CCN(CCCCC2CCCCC2)C(=O)NC2CCCCC2)cc1)C(=O)O	28.2 µM (active)	
Oc1ccc(C2CNCCc3c2cc(O)c(O)c3Cl)cc1 (stereo unspecified)	35.5 µM (active)	
